The nature of assay [1]: qHTS assay to identify small molecule antagonists of the androgen receptor (AR) signaling pathway using the MDA cell line in the presence of 0.5 nM R1881 - cell viability counter screen (AID 1259242). Also: nearly all actives have a fitted effect of over 45% in size. Also: potency is read from the fitted curve at half-maximal effect. In a few lines: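 Human breast carcinoma MDA-kb2 cells, cultured without CO2, receive compounds alongside 0.5 nM (final) R1881 agonist. After 16 hr at 37C, viability is taken as live-cell protease signal.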

A short description of assay [2]: qHTS assay to identify small molecule HDAC inhibitors (AID 1259364). Also: potency is read from the fitted curve at half-maximal effect.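 Also: wild-type HCT-116 cells with endogenous class I/II HDAC activity; nearly all actives have a fitted effect of over 45% in size.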 As to activity change, negative = inhibition: top concentration of the series differs between compounds. In a few lines:
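After a 2 hr compound incubation (37C, 5% CO2), HCT-116 cells seeded at 1,500/well the day before received HDAC-Glo reagent; signal read as luminescence after 30 min at room temperature.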
(In general: Quantitative high-throughput screening tests each substance at several concentrations.)

Assay [3] can be described thus: qHTS assay to identify small molecule HDAC inhibitors - cell viability counter screen (AID 1259365). Also: series mostly up to about 92 µM; nearly all actives have a fitted effect of over 50% in size. The method, boiled down:
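Cytotoxicity was gauged in wild-type HCT-116 cells after a brief 2hr treatment with DMSO-dissolved compounds at 37C and 5% CO2, using CellTiter-Glo luminescence developed for 30min at room temperature.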

Assay [4] in a line: qHTS assay to identify small molecule agonists of the sonic hedgehog signaling (Shh) pathway - cell viability counter screen (AID 1259366). Also: nearly all actives have a fitted effect of over 50% in size. Also: potency is read from the fitted curve at half-maximal effect. In a few lines:
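Stable Gli1-Luc NIH/3T3 clone, 2,000 cells/well. Compound exposure 24hr at 37C. Read-out: CellTiter-Fluor fluorescence.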

Assay [5] can be described thus: qHTS assay to identify small molecule antagonists of the sonic hedgehog signaling (Shh) pathway - cell viability counter screen (AID 1259367). Also: nearly all actives have a fitted effect of over 55% in size. Also: potency is read from the fitted curve at half-maximal effect. The method, boiled down:
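Tox21 library chemicals were tested on a Gli1-Luc NIH/3T3 clone (2,000 cells/well) stimulated by conditioned medium; viability was quantified as fluorescence from CellTiter-Fluor reagent added at 23 hr.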

The nature of assay [6]: qHTS assay to identify small molecule agonists of the sonic hedgehog signaling (Shh) pathway (AID 1259368; calls by dose curve; also: nearly all actives have a fitted effect of over 15% in size; also: potency is read from the fitted curve at half-maximal effect;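 as to activity change: NIH/3T3-derived 3T3Gli1-Luc cells carrying a stable Gli1-driven firefly luciferase reporter; series mostly up to about 92 µM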). The method, boiled down: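 Stable NIH/3T3 Gli1-Luc reporter clone; 24 hr cpd exposure after a 4 hr settling period; luminescence endpoint.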
A short description of assay [7]: qHTS assay to identify small molecule phospholipidosis (PLD) inducers (AID 1259344; active = well fitted curve in the direction sought with a large enough effect; an effect the other way counts as inactive or inconclusive). The method, boiled down: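 Image-based: LipidTOX Red pit count/intensity per well and per cell; HepG2, 24 h compound at 37 C, PFA fixation, Hoechst counterstain.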
The target in assay [8] is Estrogen receptor (Homo sapiens) (UniProt P03372). Put plainly: qHTS assay to identify small molecule antagonists of the estrogen receptor alpha (ER-alpha) signaling pathway using the BG1 cell line in the presence of 0.1 nM 17-beta-estradiol (AID 1259244). Also: nearly all actives have a fitted effect of over 50% in size. Also: potency is read from the fitted curve at half-maximal effect. The method, boiled down: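 Seeding of stripped-serum-adapted VM7Luc4E2 cells, 24 h attachment, compound transfer, then 0.1 nM final 17beta-estradiol; after 22 h incubation, ONE-Glo reagent and luminescence reading.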
Estrogen receptor (Homo sapiens), sequence (P03372 whole entry, looked up): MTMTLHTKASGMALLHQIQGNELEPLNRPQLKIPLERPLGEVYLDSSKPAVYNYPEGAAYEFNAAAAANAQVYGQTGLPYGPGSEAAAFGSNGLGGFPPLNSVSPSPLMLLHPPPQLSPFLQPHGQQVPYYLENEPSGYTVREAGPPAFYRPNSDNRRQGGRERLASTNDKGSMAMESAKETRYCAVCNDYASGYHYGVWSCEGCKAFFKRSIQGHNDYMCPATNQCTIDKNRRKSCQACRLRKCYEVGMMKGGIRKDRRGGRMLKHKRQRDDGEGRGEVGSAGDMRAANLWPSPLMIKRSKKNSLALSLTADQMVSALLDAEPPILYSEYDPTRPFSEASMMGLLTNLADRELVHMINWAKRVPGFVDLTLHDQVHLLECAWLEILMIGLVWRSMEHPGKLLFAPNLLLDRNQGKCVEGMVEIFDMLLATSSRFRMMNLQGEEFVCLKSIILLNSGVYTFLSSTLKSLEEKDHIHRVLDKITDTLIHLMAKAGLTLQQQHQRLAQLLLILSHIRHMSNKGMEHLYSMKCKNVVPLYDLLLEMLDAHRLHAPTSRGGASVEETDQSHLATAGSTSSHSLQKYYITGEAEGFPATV

Assay [9] deals with Androgen receptor (Homo sapiens) (UniProt P10275). Put plainly: qHTS assay to identify small molecule antagonists of the androgen receptor (AR) signaling pathway using the MDA cell line in the presence of 0.5 nM R1881 (AID 1259243). Also: nearly all actives have a fitted effect of over 50% in size. Also: potency is read from the fitted curve at half-maximal effect. The method, boiled down:
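Cells: MDA-kb2 (MMTV-luc). Stimulus: 0.5 nM R1881. Time: 16 hr, 37C, no CO2. Detection: ONE-Glo luminescence after 30 min at RT.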

Consider 36 compounds from PubChem BioAssay (Tox21).

A number with no mark means an inactive call. Records with an inconclusive call do not appear. Activity calls are given as the source filed them. Unless noted, calls follow the shape of the dose curve; as a rule, active = well fitted curve in the direction sought with a large enough effect in the repeat runs; inconclusive = weak or mixed curves; inactive = no such curve, though single readings can be large; an effect the other way counts as inactive or inconclusive.
% is scaled to controls: 0 for no effect and ±100 for the full control effect.

Androgen receptor (Homo sapiens), sequence (P10275 whole entry, looked up): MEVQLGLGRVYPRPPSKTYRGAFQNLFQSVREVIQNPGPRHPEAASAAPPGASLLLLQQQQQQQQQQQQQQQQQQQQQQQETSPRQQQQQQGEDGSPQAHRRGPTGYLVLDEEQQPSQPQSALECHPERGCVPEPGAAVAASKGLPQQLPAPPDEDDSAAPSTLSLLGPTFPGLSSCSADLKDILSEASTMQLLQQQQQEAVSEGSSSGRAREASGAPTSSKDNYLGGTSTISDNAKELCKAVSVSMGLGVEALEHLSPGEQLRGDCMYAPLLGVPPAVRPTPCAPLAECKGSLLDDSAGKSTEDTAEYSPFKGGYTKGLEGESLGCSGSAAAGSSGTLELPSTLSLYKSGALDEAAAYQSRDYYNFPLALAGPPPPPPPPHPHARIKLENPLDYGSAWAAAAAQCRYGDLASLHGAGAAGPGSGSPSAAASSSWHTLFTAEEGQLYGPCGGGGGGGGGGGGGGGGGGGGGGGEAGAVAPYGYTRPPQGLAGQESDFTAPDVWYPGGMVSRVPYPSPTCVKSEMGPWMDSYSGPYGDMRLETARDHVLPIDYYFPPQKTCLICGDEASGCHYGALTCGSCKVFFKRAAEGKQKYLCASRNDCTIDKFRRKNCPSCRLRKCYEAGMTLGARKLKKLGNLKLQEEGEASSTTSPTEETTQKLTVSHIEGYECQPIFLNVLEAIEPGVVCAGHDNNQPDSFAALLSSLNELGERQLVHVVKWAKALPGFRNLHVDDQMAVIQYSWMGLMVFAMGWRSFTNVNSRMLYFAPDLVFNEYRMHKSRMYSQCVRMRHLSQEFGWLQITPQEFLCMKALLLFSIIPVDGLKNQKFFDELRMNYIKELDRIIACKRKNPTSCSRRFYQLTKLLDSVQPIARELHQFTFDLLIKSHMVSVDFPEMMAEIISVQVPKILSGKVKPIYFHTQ

Consider `CN1CCCC(n2nc(Cc3ccc(Cl)cc3)c3ccccc3c2=O)CC1` (centres undefined), for which the Potency entry in assay [1], in assay [2], in assay [3] and in assay [6] was “inactive” throughout. Besides, the Potency in assay [4] and in assay [5] was 10.6 µM (active) throughout.
Regarding `Cc1cc(=O)c2c(O)c3c(O)cc(=O)c4c3c3c(cc(O)c1c23)C(C)(C)C=4O`, the Potency entry in assay [7] is “inactive”. In assay [2], the activity change, negative = inhibition was 3.66% [at 19 µM]. In addition, the activity change, negative = cytotoxicity in assay [3] is 2.88% [at 19 µM]. Also, the viability change, negative = cytotoxic in assay [4] was 17.6% [at 19 µM]; in assay [5], -14.6% [at 19 µM]. Moreover, the activity change in [6] is -5.72% [at 18.9 µM, hits give high values].
`O=C(O)c1cccc(-c2noc(-c3ccccc3F)n2)c1`: the Potency entry in [1], in assay [7], in assay [4], in assay [5] and in assay [6] was “inactive” in each case. Further, the Potency in [2] is 0.422 µM (active).
`c1ccc2sc(SN(C3CCCCC3)C3CCCCC3)nc2c1`: the Potency entry in assay [1], in assay [8], in assay [2], in [3], in [4] and in assay [5] was “inactive” in each case. Further, in assay [6], the Potency result is “inactive”.
With `NNC(=O)CP(=O)(c1ccccc1)c1ccccc1`, the Potency entry in assay [1], in [7], in [2], in assay [3], in assay [4] and in assay [5] was “inactive” each time. In assay [6], the Potency entry is “inactive”.
In the case of `CC(=O)Oc1ccc([N+](=O)[O-])cc1CCl`, the Potency was 30.6 µM (active) in [1], 27.3 µM (active) in assay [4] and 27.3 µM (active) in assay [5]. For the same compound, the Potency result in assay [8], in assay [3] and in [6] was “inactive” each time.
Take `CCC(C)COC(C)=O` (centres undefined): the Potency entry in assay [1], in assay [8], in [2], in assay [3], in assay [4] and in assay [5] was “inactive” throughout. For the same compound, the Potency result in [6] is “inactive”.
Take `CCCCCCNC(=O)n1cc(F)c(=O)[nH]c1=O`: the Potency entry in assay [1], in [7], in assay [2], in assay [3], in assay [4] and in [5] was “inactive” throughout. In addition, the Potency entry in assay [6] was “inactive”.
As to `C=C(C)C(=O)OCCCCCCCCCCCCC`, the Potency result in assay [1], in assay [8], in [3], in assay [4], in assay [5] and in assay [6] was “inactive” each time.
On to `CC(C)=CCC/C(C)=C/CC/C(C)=C/C(=O)OCC(=O)[C@@]1(O)CC[C@H]2[C@@H]3CCC4=CC(=O)C=C[C@]4(C)[C@H]3[C@@H](O)C[C@@]21C`, for which the Potency result in assay [9], in [3], in assay [4], in assay [5] and in [6] was “inactive” each time. Besides, the Potency in [8] was 26.6 µM (active).
In the case of `Cc1cc(O)ccc1O`, the Potency result in assay [1], in assay [3] and in assay [6] was “inactive” throughout. Moreover, the Potency in [4] is 13.8 µM (active).
Turning to `O=C(O)C[C@H](NC(=O)OCc1ccccc1)C(=O)O`, the Potency entry in assay [1], in [8], in assay [2], in [3], in [4] and in assay [5] was “inactive” each time. The Potency entry in [6] is “inactive”.
Regarding `Nc1nc2ccc([N+](=O)[O-])cc2s1`, the Potency in assay [9] is 6.86 µM (active); in [2], 17.7 µM (active). Also, the Potency result in [7], in [3] and in assay [6] was “inactive” throughout.
With `COc1cc(C(=O)NC2CCN(C)CC2)ccc1Nc1ncc2c(n1)N(C1CCCC1)CC(F)(F)C(=O)N2C`, the Potency result in [9], in [2], in assay [3] and in [6] was “inactive” in each case. Besides, the results for the Potency in assay [8], in assay [4] and in assay [5] were 2.81 µM (active), 5.6 µM (active) and 0.791 µM (active), respectively.
As for `CC(C)=CC(=O)C=C(C)C`, the Potency result in [1], in assay [8], in assay [2], in assay [3], in assay [4] and in assay [5] was “inactive” each time. In addition, the Potency entry in assay [6] was “inactive”.
For `Cc1c(C)c2c(c(C)c1OC(=O)CCC(=O)OCCO)CC[C@@](C)(CCC[C@H](C)CCC[C@H](C)CCCC(C)C)O2`, the Potency result in assay [1], in assay [8], in assay [2], in [3], in assay [4] and in [5] was “inactive” in each case. In assay [6], the Potency result is “inactive”.
Consider `CCOC(=O)c1ccc(O)c(O)c1`, for which the Potency entry in assay [1], in assay [8], in assay [2], in assay [3], in assay [4] and in assay [5] was “inactive” each time. In addition, in [6], the Potency result was “inactive”.
Turning to `N#CCc1ccc(Cl)cc1Cl`, the Potency entry in [1], in [8], in [2], in assay [3], in assay [4] and in assay [5] was “inactive” throughout. Further, in [6], the Potency entry was “inactive”.
`CCOC(=O)OC(C)OC(=O)[C@@H]1N2C(=O)[C@@H](NC(=O)[C@H](N)c3ccccc3)[C@H]2SC1(C)C` (some centres undefined): the Potency entry in [1], in assay [7], in assay [2], in [3], in assay [4] and in [5] was “inactive” each time. Also, the Potency entry in [6] is “inactive”.
As to `Oc1cccc(Nc2ccccc2)c1`, the Potency result in assay [1], in assay [8], in assay [2], in assay [3], in [5] and in [6] was “inactive” throughout.
For `O=C(O)c1ccc(OCCCOc2ccc(C(=O)O)cc2)cc1`, the Potency entry in [1], in [7], in [2], in assay [3], in assay [4] and in assay [5] was “inactive” throughout. Further, the Potency result in [6] was “inactive”.
Consider `Nc1ccc(N=Nc2ccccc2)c(N)c1`, for which the Potency result in assay [8] and in assay [3] was “inactive” in each case. The Potency in [2] was 1.5 µM (active); in assay [6], 1.34 µM (active).
Consider `Clc1cc(Cl)nc(Cl)n1`, for which the Potency entry in [1], in assay [2], in assay [3], in assay [4], in assay [5] and in assay [6] was “inactive” in each case.
On to `CN1CCCC(CC2c3ccccc3Sc3ccccc32)C1` (centres undefined), for which the Potency result in [8], in assay [3] and in assay [6] was “inactive” each time.
For the compound `CCCCCCCCOc1ccc(C(=O)O)cc1`, the Potency entry in [1], in assay [3], in assay [4] and in assay [5] was “inactive” in each case.
Consider `O=C1c2ccccc2C(=O)c2c(O)c(O)cc(O)c21`, for which the Potency entry in [2], in assay [3] and in [6] was “inactive” in each case.
On to `CN1C[C@H](C(=O)N[C@]2(C)O[C@@]3(O)[C@@H]4CCCN4C(=O)[C@H](Cc4ccccc4)N3C2=O)C[C@@H]2c3cccc4[nH]cc(c34)C[C@H]21`, for which the Potency result in assay [1], in assay [3], in assay [5] and in [6] was “inactive” throughout.
For `Cc1ccccc1S`, the Potency result in assay [1], in assay [8], in assay [2], in assay [3], in [4] and in assay [5] was “inactive” each time. Also, the Potency entry in [6] is “inactive”.
Turning to `CN1C(=O)N(c2ccccc2Br)Cc2cnc(Nc3ccc4c(c3)OCC(CO)O4)nc21` (centres undefined), the Potency in assay [8] was 48.6 µM (active); in [4], 0.193 µM (active); in [5], 1.72 µM (active). Moreover, the Potency result in assay [2], in [3] and in assay [6] was “inactive” in each case.
For `C(=C\c1ccccc1)/c1ccccc1`, the Potency result in assay [1], in assay [8], in assay [3], in assay [4], in assay [5] and in assay [6] was “inactive” throughout. Moreover, in assay [2], the Potency is 19.2 µM (active).
As to `OCCN1CCN(CCCN2c3ccccc3Sc3ccc(Cl)cc32)CC1`, the Potency result in assay [1], in assay [8], in assay [2], in assay [3] and in assay [6] was “inactive” in each case. The Potency in assay [4] and in assay [5] was 13.3 µM (active) in each case.
As for `O=c1[nH]c2ccc(Cl)cc2o1`, the Potency result in [1], in [8], in assay [3], in assay [4], in [5] and in assay [6] was “inactive” each time.
`CNC(=O)c1cnn(-c2nc(N)c3ncn([C@@H]4O[C@H](CO)[C@@H](O)[C@H]4O)c3n2)c1`: the Potency result in [1], in assay [8], in assay [3], in assay [4], in assay [5] and in assay [6] was “inactive” each time.
On to `Oc1ccc(Cl)c2cccnc12`, for which the Potency in assay [9] is 10.6 µM (active); in assay [8] it was 21.1 µM (active); in [5], 3.35 µM (active). In addition, the Potency entry in assay [7], in assay [2], in assay [3] and in assay [6] was “inactive” in each case.
`CCC1NC(=O)c2cc(S(N)(=O)=O)c(Cl)cc2N1` (centres undefined): the Potency entry in assay [1], in assay [7], in assay [2], in assay [3], in assay [4] and in assay [5] was “inactive” in each case. For the same compound, the Potency result in [6] was “inactive”.
Take `CC1CC(OC(=O)C(O)c2ccccc2)CC(C)(C)N1C` (centres undefined): the Potency result in assay [1], in [7], in assay [2], in assay [3], in [4] and in [5] was “inactive” throughout. Also, in assay [6], the Potency result was “inactive”.
